Screening data deposited in PubChem BioAssay by The Scripps Research Institute Molecular Screening Center.
Sampled rows, rich in hits. Any-hit rate of the full collection: about 4.8%.
ssDAF12 agonist: S. stercoralis DAF-12 nuclear receptor activators, primary screen, cell-based, luminescence, HEK293, GRIP1 co-expression, lit1-tk-luc; HEK293 ssDAF-12/GRIP1 lit1-tk-luc reporter; % of 3 µM dafachronic acid response; AID 652126, 2013; 370,000 compounds, 1% hits; activation, % at 6.8 µM;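 active means activation above the mean over all tested compounds plus 3 SD, cut at about 0.9% in these data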
DAX1 inh-1: DAX1 (NR0B1) inhibitors on StAR promoter, primary screen, cell-based, luminescence, SF-1 (NR5A1), full-length DAX-1 | HEK293T StAR-luciferase reporter, SF-1/DAX-1 repression relief | inhibition, % at 6.8 µM | 370,000 compounds, 1.1% hits;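 active means inhibition above the mean over all tested compounds plus 3 SD, cut at about 3.6% in these data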;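 further: higher inhibition means more luminescence from relief of DAX-1 repression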
SMARCA2 act: SMARCA2 (BRM) function activators, primary screen, cell-based, luminescence, high throughput; MG213 cells, MMTV-luciferase reporter, dexamethasone, overnight; activation, % at 9.1 µM; 370,000 compounds, 1% hits; AID 652017, 2013; in the data active means activation above about 7.8%
DAX1 inh-2: DAX1 (NR0B1) inhibitors, primary screen, cell-based, HEK293, Gal4-DAX1, luciferase luminescence; Nuclear receptor subfamily 0 group B member 1 (Homo sapiens), P51843; HEK293 Gal4-DAX1 luciferase reporter; inhibition, % at 6.75 µM; 340,000 compounds, 0.99% hits;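 active means inhibition above the mean over all tested compounds plus 3 SD, cut at about 4.2% in these data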;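 further: inhibition shows as a rise in luminescence from relieved DAX1 repression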
Target sequence (P51843 207-470 limits assumed): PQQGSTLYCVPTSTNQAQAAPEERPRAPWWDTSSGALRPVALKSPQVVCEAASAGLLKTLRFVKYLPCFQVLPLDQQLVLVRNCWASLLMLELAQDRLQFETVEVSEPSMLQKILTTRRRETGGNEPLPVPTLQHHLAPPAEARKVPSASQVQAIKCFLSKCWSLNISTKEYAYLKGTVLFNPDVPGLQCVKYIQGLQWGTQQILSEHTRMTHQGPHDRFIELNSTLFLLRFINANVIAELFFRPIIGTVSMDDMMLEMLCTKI
hcDAF-12 act: H. contortus DAF-12 nuclear receptor activators, primary screen, cell-based, luminescence, HEK293, lit1-tk-luc reporter; 370,000 compounds, 1.4% hits; activation, % at 6.8 µM; AID 652067, 2013; HEK293 hcDAF-12 lit1-tk-luc reporter; 0% DMSO, 100% Δ7-dafachronic acid;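 active means activation above the mean of all tested compounds plus 3 SD, cut at about 5.5% in these data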
hgDAF-12 ag: H. glycines DAF-12 receptor agonists, primary screen, cell-based, luminescence, HEK293, GAL4 fusion, UAS-luciferase; Nuclear hormone receptor DAF-12 (Heterodera glycines), GAL4 fusion; HEK293 GAL4-hgDAF12 UAS-luciferase reporter, agonist luminescence; normalized to butyrate control; activation, % at 6.8 µM; 370,000 compounds, 1.8% hits;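 active means activation above a cutoff set at the mean of all screened compounds plus 3 SD, cut at about 10% in these data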
Of the large screens only hits and unclear results are named; the others gave an inactive call.

CCc1ccc(NC(=O)c2cc(CC(C)C)on2)cc1	DAX1 inh-2 5.1
Cc1nc2cc(Cl)ccc2n1-c1ccccc1	none
Clc1ccccc1N/N=C/c1ccc2c(c1)OCO2	DAX1 inh-2 4.3
CCCCn1cnc2sc(-c3ccccc3)cc2c1=O	SMARCA2 act 7.8, hgDAF-12 ag 10.5
O=C(CC(C(=O)O)c1ccc(Cl)cc1)c1ccc(Cl)c(Cl)c1 (stereo not drawn)	none
COC(=O)c1cc(=O)nc(NN=Cc2ccccc2O)s1	none (no result: DAX1 inh-2)
O=C(c1cc(-c2ccc3c(c2)OCO3)on1)N1CCCCC1	hcDAF-12 act 5.8
CC/C=C\[C@H](O)[C@H](O)C1=C(C)C(=O)[C@]2(O1)C(=O)N[C@@](OC)(C(=O)c1ccccc1)[C@@H]2O	none (no result: DAX1 inh-2)
C=CCN1[C@H](C#N)[C@@H](c2ccccc2)[C@H]1CO	none (no result: DAX1 inh-2)
C[C@@H]1ON(C)[C@H]2C[C@H]3c4[nH]c5cccc(-c6ccccc6F)c5c4CCN3C(=O)[C@@H]12	none (no result: DAX1 inh-2)
COc1cccc(C(=O)Nc2cccc(-c3ccc(N4CCOCC4)nn3)c2)c1	DAX1 inh-1 4.0
Cn1nc(C(=O)Nc2nc3ccccc3[nH]2)c2ccccc2c1=O	SMARCA2 act 16.4
CCOC(=O)c1[nH]c(C)c(C(=O)Nc2ccc3c(c2)OCCO3)c1C	none
CCn1c(NC(=O)c2ccccc2)nc2ccccc21	ssDAF12 agonist 2.3 (no result: DAX1 inh-2)
COc1ccc2c(C(=O)c3ccc(C)cc3)n(Cc3ccc(C(N)=O)cc3)[n+]([O-])c2c1	ssDAF12 agonist 2.1, hcDAF-12 act 11
COc1cccc(N(C)C(=O)[C@@H](C)[C@@H](O)c2ccc(Cl)cc2)c1	none (no result: DAX1 inh-2)
COc1cc(N/N=C/c2ccccc2O)ncn1	none
Cc1ccc(Nc2c(F)cccc2Cl)c(CC(=O)O)c1	none (no result: DAX1 inh-2)
O=C(N/N=C/c1cc2c(cc1[N+](=O)[O-])OCO2)c1ccc2c(c1)OCO2	none
CCCS/C(N)=N/N=C/c1cc(C)ccc1O	hgDAF-12 ag 11
COC(=O)[C@]12C[C@H](CC(=O)NCc3cccc(C(F)(F)F)c3)C(=O)N(Cc3cccc4ccccc34)C1=C[C@H](C1CCCC1)O[C@@H]2C	none (no result: DAX1 inh-2)
O=C(Nc1ccccc1O)c1cc2cc(Br)ccc2oc1=O	ssDAF12 agonist 1.1
CC(=O)C1=C(C)N(Cc2ccc(Cl)cc2)C(=S)NC1c1ccc(Cl)cc1 (stereo not drawn)	none (no result: DAX1 inh-2)
CNC(=O)c1ncnnc1N(C)C(=O)NCc1ccccc1	DAX1 inh-2 9.6
Cc1cc(C)c(-c2nc3ccccc3s2)[nH]1	hcDAF-12 act 6.3
Cn1cc(CN2CCCC(CO)(Cc3ccccc3)C2)c2ccccc21 (stereo not drawn)	DAX1 inh-2 4.9
Cc1cc(C(=O)CN2C(=O)NC3(CCCCC3)C2=O)c(C)n1Cc1ccco1	ssDAF12 agonist 2.6, DAX1 inh-1 4.0, DAX1 inh-2 7.1, hgDAF-12 ag 11
CS(=O)(=O)c1ccc2nc(NC(=O)C3COc4ccccc4O3)sc2c1 (stereo not drawn)	none
O=C(COC(=O)c1cncc(Br)c1)NCc1ccc2c(c1)OCO2	none
Cc1ccccc1-c1nnc(Cc2ccccc2)o1	hgDAF-12 ag 11.7
O=C(N/N=C/c1ccccc1O)c1cccc(C(F)(F)F)c1	none
Cc1ccc(C(=O)Nc2cccc(C(=O)N/N=C/c3ccc(O)cc3)c2)cc1	hcDAF-12 act 5.9
Cc1ccc(CN2CCCCC(NC(=O)C(C)(C)C)C2=O)cc1 (stereo not drawn)	none (no result: DAX1 inh-2)
CCOc1ccc(Nc2cc(C)nc3c(C)cccc23)cc1	DAX1 inh-2 4.9
COc1ccc(-c2noc(-c3cccnc3)n2)cc1OC	none
Nc1[nH]c(C(=O)c2ccccc2)c(-c2cccc3ccccc23)c1C(=O)NCc1ccc(F)c(F)c1	none (no result: DAX1 inh-2)
Cc1ccc(NC(=O)C2OCCc3ccccc32)cc1C (stereo not drawn)	hgDAF-12 ag 11.0
Nc1ccn([C@@H]2O[C@H](C(=O)N[C@H](Cc3ccccc3)C(=O)NCc3cccc4c3OCO4)[C@@H](O)[C@H]2O)c(=O)n1	none (no result: DAX1 inh-2)
O=C(N/N=C1\CC(c2ccccc2)Oc2ccccc21)c1ccccn1 (stereo not drawn)	DAX1 inh-1 3.8
COC(=O)[C@]12C[C@H](CC(=O)NCCC(C)C)C(=O)N(CCc3ccc(OC)c(OC)c3)C1=C[C@H](C(C)C)O[C@@H]2C1CC1	none (no result: DAX1 inh-2)
COc1ccc(-c2csc(NC(=O)C3=COCCO3)n2)c(OC)c1	DAX1 inh-1 3.9
O=C(NNC(=O)c1c(O)c2ccccc2[nH]c1=O)c1ccccc1Br	ssDAF12 agonist 0.9
O=C(Cc1c(F)cccc1Cl)NCc1cccnc1	hcDAF-12 act 5.6
CC(=O)C1=C(O)C(=O)OC1c1ccc(C)cc1 (stereo not drawn)	none
Cc1c(Cc2ccccc2)c(=O)oc2c(C)c(OCc3nn[nH]n3)ccc12	DAX1 inh-2 5.3
Cc1ccc(C(=O)N/N=C/c2ccc3c(c2)OCO3)o1	ssDAF12 agonist 1.0, hcDAF-12 act 5.9
Cc1cccc(-c2noc(C3CCCCC3)n2)c1	none
COc1ccc(NC(=O)C(=O)NCCN2CCN(C(=O)c3ccc(C)cc3)CC2)cc1	ssDAF12 agonist 1.2
COc1ccc(C(=O)ON=C2CCN(c3ccc([N+](=O)[O-])cc3)CC2)cc1	none
CCN(C(=O)CSc1nnc(-c2cccnc2)n1Cc1ccco1)c1ccccc1C	none (no result: DAX1 inh-2)
CCN(CC)C(=O)c1cc2c(=O)n3ccccc3nc2s1	hcDAF-12 act 6.5
CCCc1cc(C(=O)Nc2ccc(CC)cc2)no1	hgDAF-12 ag 11
O=C(C1CCCO1)N1CCc2ccccc21 (stereo not drawn)	ssDAF12 agonist 1.8
COc1ccc(C#Cc2c(-c3ccsc3)oc3ccc(-c4cc(OC)c(OC)c(OC)c4)cc23)cc1	hcDAF-12 act 5.6
COc1ccc(/C=C/C(=O)NC(=S)Nc2cc3oc4ccccc4c3cc2OC)cc1	none
O=C1C=C(C2OC(CO)C(O)C2O)C(=O)N1 (stereo not drawn)	DAX1 inh-2 5.9
COc1cccc(C(=O)Nc2ccc(F)cc2F)c1	none
Cc1ccc(-c2cc(NC(=O)Cc3c[nH]c4ccccc34)ccc2N(C)c2cccnc2)cc1	none (no result: DAX1 inh-2)
CC(=O)c1cc2c(=O)c3ccccc3oc2nc1C	none
COc1ccc(C(=O)Oc2c(CN3CCOCC3)cc(Cl)c3cccnc23)cc1	none
